{"source": "paper PMC7862700", "about": "“An all-to-all approach to the identification of sequence-specific readers for epigenetic DNA modifications on cytosine”", "experiment_in_all_cases": "DAPPL (digital affinity profiling via proximity ligation, sequencing); 10 mM Tris-HCl pH 7.5, 50 mM NaCl, 1 mM DTT, 4% glycerol, room temperature, 30 min; GST-TFs on glutathione beads, 16-mer random dsDNA library, 0.1% formaldehyde crosslink after washing; high values mean tight binding", "conditions_in_all_cases": "protein: recombinant; tags: N-terminal GST; dsDNA, one strand shown", "key": {"FLI1": {"biological_target": "T1, FLI1 (Homo sapiens, UniProt Q01543 1-452)", "T1 sequence": "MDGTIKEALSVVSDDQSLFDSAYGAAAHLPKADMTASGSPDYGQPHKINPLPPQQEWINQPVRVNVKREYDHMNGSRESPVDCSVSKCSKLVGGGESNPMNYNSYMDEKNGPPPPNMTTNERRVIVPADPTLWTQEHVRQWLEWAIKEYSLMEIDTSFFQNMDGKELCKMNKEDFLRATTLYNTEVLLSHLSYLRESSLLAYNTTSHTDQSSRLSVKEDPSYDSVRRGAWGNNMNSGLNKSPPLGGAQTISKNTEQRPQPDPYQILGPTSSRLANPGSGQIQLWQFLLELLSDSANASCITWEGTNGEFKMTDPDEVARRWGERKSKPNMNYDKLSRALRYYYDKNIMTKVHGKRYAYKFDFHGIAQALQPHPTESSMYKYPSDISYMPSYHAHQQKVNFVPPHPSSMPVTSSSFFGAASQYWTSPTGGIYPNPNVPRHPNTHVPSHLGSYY", "in_short": "(§1)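 The binding signal reported is, for every hexamer, its read frequency for a factor over its read frequency for the tag-only sample. Reads came from pools of yeast-expressed, GST-fused human transcription factors on glutathione beads, barcoded with DNA and mixed with that sample, which were incubated with 200 nmole of a random double-stranded 16-mer DNA library in Tris/NaCl/DTT/glycerol buffer at room temperature for 30 min. After washing, the pools were crosslinked with 0.1% formaldehyde, proximity-ligated with BsaI/T4 ligase for 1 h at 37 °C, PCR-amplified and sequenced on an Illumina NextSeq500.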"}, "ELK1": {"biological_target": "T2, ELK1 (Homo sapiens, UniProt P19419 1-428)", "T2 sequence": "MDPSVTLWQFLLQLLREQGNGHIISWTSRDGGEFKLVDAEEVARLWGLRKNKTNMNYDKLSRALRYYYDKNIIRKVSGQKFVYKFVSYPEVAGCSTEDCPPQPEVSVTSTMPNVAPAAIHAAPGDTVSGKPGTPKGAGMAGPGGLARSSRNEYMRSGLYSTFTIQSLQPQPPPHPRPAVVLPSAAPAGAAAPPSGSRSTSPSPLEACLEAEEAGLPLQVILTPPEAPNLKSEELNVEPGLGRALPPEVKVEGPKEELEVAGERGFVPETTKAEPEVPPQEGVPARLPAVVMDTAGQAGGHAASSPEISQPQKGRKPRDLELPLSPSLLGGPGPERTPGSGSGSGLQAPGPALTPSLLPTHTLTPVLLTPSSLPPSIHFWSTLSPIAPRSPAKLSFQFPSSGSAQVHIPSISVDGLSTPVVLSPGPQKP", "in_short": "as §1"}, "GABPA": {"biological_target": "T3, GABPA (Homo sapiens, UniProt Q06546 1-454)", "T3 sequence": "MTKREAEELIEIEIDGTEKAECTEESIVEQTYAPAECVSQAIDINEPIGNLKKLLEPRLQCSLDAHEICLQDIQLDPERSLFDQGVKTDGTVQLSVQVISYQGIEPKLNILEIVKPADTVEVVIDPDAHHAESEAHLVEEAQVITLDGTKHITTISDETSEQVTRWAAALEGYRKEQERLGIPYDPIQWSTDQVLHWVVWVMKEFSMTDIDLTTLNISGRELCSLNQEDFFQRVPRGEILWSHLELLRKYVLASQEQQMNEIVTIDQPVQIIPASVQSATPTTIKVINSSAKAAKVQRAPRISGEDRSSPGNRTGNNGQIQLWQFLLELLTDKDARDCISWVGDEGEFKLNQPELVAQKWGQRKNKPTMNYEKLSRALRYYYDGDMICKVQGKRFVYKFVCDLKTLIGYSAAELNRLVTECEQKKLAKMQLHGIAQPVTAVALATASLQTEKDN", "in_short": "as §1"}, "ERG": {"biological_target": "T4, ERG (Homo sapiens, UniProt P11308 1-479)", "T4 sequence": "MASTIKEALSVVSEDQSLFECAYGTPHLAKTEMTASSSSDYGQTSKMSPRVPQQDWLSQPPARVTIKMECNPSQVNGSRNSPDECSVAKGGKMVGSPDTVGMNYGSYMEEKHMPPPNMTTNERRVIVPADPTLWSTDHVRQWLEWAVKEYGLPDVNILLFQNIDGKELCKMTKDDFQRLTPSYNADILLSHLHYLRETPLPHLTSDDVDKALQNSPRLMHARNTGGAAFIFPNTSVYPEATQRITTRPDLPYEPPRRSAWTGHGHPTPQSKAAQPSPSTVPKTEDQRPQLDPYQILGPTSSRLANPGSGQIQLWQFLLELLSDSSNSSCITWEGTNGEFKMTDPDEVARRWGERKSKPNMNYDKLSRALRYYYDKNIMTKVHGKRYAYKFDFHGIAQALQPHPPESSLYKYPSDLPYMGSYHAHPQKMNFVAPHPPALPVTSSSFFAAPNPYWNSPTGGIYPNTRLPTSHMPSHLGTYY", "in_short": "as §1"}, "ELF1": {"biological_target": "ELF1 (Homo sapiens, UniProt P32519 1-619)", "sequence (P32519 whole entry)": "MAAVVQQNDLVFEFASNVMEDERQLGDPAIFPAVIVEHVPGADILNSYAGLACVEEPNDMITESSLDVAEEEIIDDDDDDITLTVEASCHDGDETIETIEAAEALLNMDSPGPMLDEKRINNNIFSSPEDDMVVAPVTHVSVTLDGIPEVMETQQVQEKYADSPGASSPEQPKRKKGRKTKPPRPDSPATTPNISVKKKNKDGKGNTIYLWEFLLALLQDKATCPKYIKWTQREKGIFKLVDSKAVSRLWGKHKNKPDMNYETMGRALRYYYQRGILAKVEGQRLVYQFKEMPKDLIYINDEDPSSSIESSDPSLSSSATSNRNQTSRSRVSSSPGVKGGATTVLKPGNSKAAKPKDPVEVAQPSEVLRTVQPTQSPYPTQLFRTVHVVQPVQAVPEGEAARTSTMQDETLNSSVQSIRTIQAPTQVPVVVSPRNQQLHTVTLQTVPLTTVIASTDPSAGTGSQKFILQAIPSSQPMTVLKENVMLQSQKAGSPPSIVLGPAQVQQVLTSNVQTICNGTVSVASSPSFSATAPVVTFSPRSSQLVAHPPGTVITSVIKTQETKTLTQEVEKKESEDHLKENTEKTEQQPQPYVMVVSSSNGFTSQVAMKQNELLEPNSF", "in_short": "as §1"}, "EHF": {"biological_target": "T5, EHF (Homo sapiens, UniProt Q9NZC4 1-300)", "T5 sequence": "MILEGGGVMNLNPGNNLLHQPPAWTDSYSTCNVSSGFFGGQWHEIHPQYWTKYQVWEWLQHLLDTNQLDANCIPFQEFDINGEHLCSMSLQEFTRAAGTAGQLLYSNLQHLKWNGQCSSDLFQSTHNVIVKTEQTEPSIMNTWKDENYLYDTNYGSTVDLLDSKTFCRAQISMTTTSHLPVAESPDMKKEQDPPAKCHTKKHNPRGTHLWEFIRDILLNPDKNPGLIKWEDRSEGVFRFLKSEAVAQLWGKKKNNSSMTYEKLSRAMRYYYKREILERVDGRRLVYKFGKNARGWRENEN", "in_short": "as §1"}, "SPI1": {"biological_target": "SPI1 (Homo sapiens, UniProt P17947 1-270)", "in_short": "as §1"}, "SPIB": {"biological_target": "SPIB (Homo sapiens, UniProt Q01892 1-262)", "sequence (Q01892 whole entry)": "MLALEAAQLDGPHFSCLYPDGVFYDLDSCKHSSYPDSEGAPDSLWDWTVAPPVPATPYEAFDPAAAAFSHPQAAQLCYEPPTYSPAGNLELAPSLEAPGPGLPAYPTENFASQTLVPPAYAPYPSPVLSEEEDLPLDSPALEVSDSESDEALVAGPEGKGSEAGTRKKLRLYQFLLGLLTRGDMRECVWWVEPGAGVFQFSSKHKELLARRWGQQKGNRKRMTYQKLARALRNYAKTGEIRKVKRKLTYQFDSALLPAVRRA", "in_short": "as §1"}, "ELK3": {"biological_target": "T6, ELK3 (Homo sapiens, UniProt P41970 1-407)", "T6 sequence": "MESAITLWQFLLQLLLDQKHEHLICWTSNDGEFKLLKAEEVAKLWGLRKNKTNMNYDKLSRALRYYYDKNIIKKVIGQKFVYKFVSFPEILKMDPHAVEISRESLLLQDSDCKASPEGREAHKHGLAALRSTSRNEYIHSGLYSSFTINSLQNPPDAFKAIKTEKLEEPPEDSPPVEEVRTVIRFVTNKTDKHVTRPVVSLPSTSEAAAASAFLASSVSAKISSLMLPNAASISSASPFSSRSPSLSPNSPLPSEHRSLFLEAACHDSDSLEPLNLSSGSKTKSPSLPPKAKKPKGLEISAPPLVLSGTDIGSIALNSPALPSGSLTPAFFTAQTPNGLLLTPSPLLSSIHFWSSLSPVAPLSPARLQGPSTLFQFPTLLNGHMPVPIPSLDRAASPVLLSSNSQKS", "in_short": "as §1"}}, "data": [{"sequence": "GCTATG", "values": [{"measurement": "binding signal", "setting": "FLI1", "value": "1.16 fold enrichment (6-mer frequency, TF over GST control)"}, {"measurement": "binding signal", "setting": "ELK1", "value": "1.13 fold enrichment (6-mer frequency, TF over GST control)"}, {"measurement": "binding signal", "setting": "GABPA", "value": "1.26 fold enrichment (6-mer frequency, TF over GST control)"}, {"measurement": "binding signal", "setting": "ERG", "value": "1.11 fold enrichment (6-mer frequency, TF over GST control)"}, {"measurement": "binding signal", "setting": "ELF1", "value": "1.22 fold enrichment (6-mer frequency, TF over GST control)"}, {"measurement": "binding signal", "setting": "EHF", "value": "1.21 fold enrichment (6-mer frequency, TF over GST control)"}, {"measurement": "binding signal", "setting": "SPI1", "value": "1.13 fold enrichment (6-mer frequency, TF over GST control)"}, {"measurement": "binding signal", "setting": "SPIB", "value": "1.31 fold enrichment (6-mer frequency, TF over GST control)"}, {"measurement": "binding signal", "setting": "ELK3", "value": "1.15 fold enrichment (6-mer frequency, TF over GST control)"}]}]}
